Compound activity from PubChem BioAssay.
Pf Dd2 growth: Plasmodium falciparum Dd2 growth inhibition. P. falciparum Dd2 growth, SYBR Green, 72 h. Potency, µM (titrated, usually from 28.9 µM), actives largely listed as inhibitors. actives 4.3% (n = 120,000); active = well fitted inhibition curve with a large enough effect; also: nearly all actives have a fitted effect of over 65% in size
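Readout: SYBR Green fluorescence, 485 nm excitation, 535 nm emission, after ~16 h lysis at 37C. Before that, Dd2-infected red cells (2.5% hematocrit) grew 72 h with compound, 29 uM top final concentration.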
A number is an active result; i = inactive; [ ] = dose if it differs, or a comment. This excerpt belongs to a sample that is enriched for hits.

SMILES | Pf Dd2 growth
CC(=O)N1CCCC1c1nc(C2CN(C(=O)c3ccsc3)C2)no1 (stereo not drawn) | i
COc1cccc(C(=O)N2CCc3cc(OC)c(OC)cc3C2COc2ccc3c(C)cc(=O)oc3c2)c1 (stereo not drawn) | 8.9µM
COCCN1C(=O)CCC2(CNC(=O)c3ccncc3)CCCC=C12 (stereo not drawn) | i
O=C1c2[nH]nc(-c3ccccc3O)c2C(c2ccc(Cl)cc2)N1CCc1ccccc1 (stereo not drawn) | 8.9µM
Cc1cccc(NC(=O)N2CCC(CC(=O)NCc3ccccc3)C2)c1C (stereo not drawn) | i
CCn1cc(-c2ccc(Cl)cc2)cc1C(=O)NCc1ccncc1 | i
Cc1nn(C)cc1C(=O)N1CC[C@H](N2CCN(C)CC2)[C@H](CCCO)C1 | i
O=C(NCC(c1cccnc1)N1CCOCC1)C(=O)Nc1cccc(Cl)c1 (stereo not drawn) | i
CN(Cc1ccccc1)C(=O)c1ccc2c(c1)NC(C)(CNCc1ccccc1)CO2 (stereo not drawn) | i
CC(C)c1ccc([S+](=O)([O-])c2nnn3c2nc(N2CCC(F)CC2)c2ccccc23)cc1 | i
O=C1NCCCCCN(S(=O)(=O)c2cccc(F)c2)[C@H]2CCCC[C@@H]12 | i
COCCN1CCCCC(CC(=O)Nc2cccc(OC)c2)C1=O (stereo not drawn) | i
COCCc1nncn1C1CCNCC1 | i
COCC(=O)N1CCCN(Cc2c(F)ccc(C)c2F)CC1 | i
COCCN1C(=O)CS(=O)(=O)C12CCN(C(=O)c1cc(F)cc(F)c1)CC2 | i
CNC(=O)c1cnn2c1CN(C(=O)OCc1ccccc1)CC2 | i
O=C1CCN(C(=O)C2CCN(C(=O)NCc3ccccc3)CC2)CCCCCCN1 | i
COCCNC(=O)c1cc(C2CC2)nc2onc(C3CCNC3)c12 (stereo not drawn) | i
CCc1nc2c(c(-c3ccc(OC)cc3)n1)CCN(Cc1cccc(NC(C)=O)c1)CC2 | 13µM
COc1ccc(C(=O)N2CCCC(c3[nH]ccc3C(N)=O)C2)cc1F (stereo not drawn) | i
O=C(c1ccc(Cl)cc1)N1CCC2(C1)C(=O)N(Cc1ccccc1)c1ccccc12 (stereo not drawn) | i
O=C1[C@H]2CN(Cc3cccc(OC(F)(F)F)c3)C[C@H]2C(=O)N1Cc1ccc2c(c1)OCO2 | i
CCc1nc2c(c(-c3ccc(Cl)cc3)n1)CCN(Cc1ccccc1)CC2 | i
COc1cccc(CN2CCCCCNC(=O)CC2c2ccccc2)c1OC (stereo not drawn) | 11µM
COc1ccc(CCNC(=O)CSC2=Nc3ccccc3C3=NC(CCC(=O)NCc4ccccc4)C(=O)N23)cc1OC (stereo not drawn) | i
SMILES | Pf Dd2 growth
CCOc1ccccc1CNC(=O)c1ccc(Cn2c(SCc3ccccc3)nc3cccnc32)cc1 | 11µM
CC(C)N[C@@H]1CC[C@@H]1NC(=O)c1ccccc1OC(F)(F)C(F)F | 7.9µM
CCCn1c2ccccc2c2cnn(CC(=O)N3CCC(C)CC3)c(=O)c21 | i
COc1ccc(C(=O)N2CCC3(CC2)COc2ccccc2[S+](=O)([O-])N3)cc1 | i
O=S(=O)(c1ccc2nc(Nc3cccc(F)c3)ccc2c1)N1CCCC1 | i
COc1ccc(F)c(CN2CCC3(CCC(=O)N(CCO)C3)CC2)c1 | i
NCCCC(=O)N1CCCC(N2CCN(c3cccc(C(F)(F)F)c3)CC2)C1 (stereo not drawn) | i
CC(=O)N1CCC(NC[C@@H]2C=C(C)[C@H](Cc3nc4ccc(F)cc4[nH]3)C[C@H]2C(C)C)CC1 | 11µM
O=C(NC1(C(F)(F)F)NC(=O)N(CCc2ccccc2)C1=O)c1ccc(Cl)cc1 (stereo not drawn) | i
Cc1cc(Oc2nc3ccccn3c(=O)c2/C=C(\C#N)c2nc3ccccc3s2)ccc1Cl | i
COc1cccc(N2C(=O)NC(=NC3CCCCC3)C23CCCN(Cc2ccc(N(C)C)cc2)C3)c1 (stereo not drawn) | 11µM
O=C(NCCn1cc(SCc2ccccc2)c2ccccc21)c1cccs1 | i
COC(=O)[C@@H]1Cc2c([nH]c3ccccc23)[C@H]2C[C@@H](NC(C)C)C[C@@H](c3ccc(C)cc3)N21 | i
Cc1cccc(-n2nc(C)c(CCC(=O)NC3CC3)c2Oc2ccccc2C)c1 | i
O=S(=O)(N[C@H]1[C@H](O)[C@H](O)C[C@@H]1c1cncnc1)c1ccc(C(F)(F)F)cc1 | i
CCCn1nc2c(c1C)C(c1ccc(OCC(N)=O)c(Cl)c1)CC(=O)N2 (stereo not drawn) | i
CCc1nc2c(c(-c3ccc(OC)cc3)n1)CCN(Cc1ccc(C(F)(F)F)cc1)CC2 | 11.2µM
OCc1cc2n(n1)CCCN(Cc1cnc(SCc3ccccc3)nc1)C2 | i
COc1ccc(/C=C/C(=O)Nc2cccc(F)c2)cc1 | i
CCCCNC(=O)Cc1csc2nc(C)c(-c3cc(C)n(-c4cccc(C)c4C)n3)c(=O)n12 | i
COc1ccccc1-c1[nH]nc2ncc(C(=O)N3CCC(c4ccccc4)CC3)nc12 | 14µM
CCCNC(=O)N1CCCCC1c1nc(C2CC2)n[nH]1 (stereo not drawn) | i
O=C(NC1CCCCCCC1)C1CCCN(C2CCN(Cc3ccncc3)CC2)C1 (stereo not drawn) | 13µM
COc1ccc(-c2noc(-c3cccn3CC(=O)N3CCN(c4ccccc4F)CC3)n2)cc1F | 2.5µM
Cn1c(SCC(=O)Nc2nc3ccccc3s2)ncc(C(=O)Nc2ccc(F)cc2)c1=O | i
SMILES | Pf Dd2 growth
O=C(NC[C@H]1O[C@H](Cc2cc(-c3ccc(F)cc3)on2)CC[C@@H]1O)C1CCC1 | i
COc1ccc(C(=O)NCc2nnc3ccc(-c4ccc(C)cc4)nn23)c(C)c1 | i
Cn1cnc(S(=O)(=O)N2CCC(N3C(=O)C4(CCCC4)C3c3ccccc3)CC2)c1 (stereo not drawn) | i
COCC1CN(C(C)=O)CC12CCN(Cc1c[nH]c3ccc(OC)cc13)CC2 (stereo not drawn) | i
COCCCNC(=O)CSc1nc2c(sc3ccccc32)c(=O)n1CCCC(=O)NCCOC | i
COc1cc(CN(C)C(=O)c2c(C)noc2-c2cccc(F)c2)cc(OC)c1OC | i
CCc1ccc(C2NC(=O)c3[nH]nc(-c4cccc(OC)c4)c32)cc1 (stereo not drawn) | i
Cc1cn2nnc(C(=O)N3CCC(C(=O)NC4CCCCC4)CC3)c2c(=O)[nH]1 | i
CCOCc1nc(C2CCCN(C(=O)Cc3ccc(OC)cc3)C2)no1 (stereo not drawn) | i
Cc1ccccc1Cn1c(CN2CCC(C(=O)NCCN(C)C)CC2)cc2ccccc21 | 1µM
Cc1ccc(Nc2nc3c(S(=O)(=O)c4ccccc4)nnn3c3ccsc23)c(C)c1 | i
CCOc1ccccc1NC(=O)c1c(NC(=O)c2cccc(C)c2)sc2c1CCCC2 | 8.9µM
COc1ccc(C(=O)N[C@@H]2CN(C(=O)Nc3cccc(C#N)c3)CCC[C@H]2O)cc1 | i
COc1cccc(CNC(=O)C2CN(c3ccc(F)cc3)C(=O)N2)c1 (stereo not drawn) | i
COc1ccc(C2Nc3ccccc3-c3cc(C)nn32)c(OC)c1 (stereo not drawn) | i
COc1ccc(-c2nc3n(n2)C(c2cccc(C)c2)C(C(N)=O)=C(C)N3)cc1OC (stereo not drawn) | i
Cc1ccc(C(=O)NC2CCN(c3cc(-c4ccc(F)cc4)[nH]n3)C2)cc1 (stereo not drawn) | i
CCN(CC)Cc1ccc2c(c1)CN(C(=O)N(CC)CC)CCO2 | i
CN1C(=O)C(CC(=O)NCCCN2CCc3ccccc3C2)=C2CCCCC21 (stereo not drawn) | i
CCCn1c(CCC(=O)Nc2cccc(CC)c2)nc2cccnc21 | i
O=C(CN1C(=O)NC2(CCS(=O)(=O)CC2)C1=O)NCc1ccccc1Cl | i
COc1ccc(C(=O)NC2CCCN(c3cc(-c4ccccc4)[nH]n3)C2)cc1 (stereo not drawn) | i
COc1cccc(N2C(=O)NC(=NC3CCCCC3)C23CCCN(C(=O)c2ccccc2)C3)c1 (stereo not drawn) | i
COc1ccccc1CCC(=O)Nc1cccn2nc(C(C)C)nc12 | 10µM
CC(=O)NC1(C)CCN(Cc2ccc(-c3ccccc3OCc3ccccc3)cc2)C1 (stereo not drawn) | 13µM
